Results published in PubChem BioAssay (NCI).
This is part of a sample that, as a whole, favours compounds with a hit. Of some 83,000 tested, about 20% had one in any assay.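 48-hour exposure, single concentration, 96-well plates; percent growth endpoint where 0 means no net growth. Active: below 10.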 Activity calls are given as the source filed them.

Test system: OVCAR-4 ovarian
Experiment: NCI-60 one-dose screen, 48 h (100 = growth as untreated, 0 = no growth, -100 = all killed)
Conditions: 10 µM unless noted
Method: Growth inhibition of the OVCAR-4 human tumor cell line is measured as a screen for anti-cancer activity. Cells are grown in 96 well plates and exposed to the test compound for 48 hours. Compounds are tested at a single concentration, which is 10^-5 M for most compounds. The reported endpoint is percent growth (GI% or GIPRCNT), where numbers from 0 - 100% represent growth inhibition, and numbers from -100% - 0 represent cell death. For example, a value of 40 represents 60% growth inhibition. A value of 0 means no net growth occurred over the course of the experiment. A value of -40 indicates 40% of cells at the beginning of the experiment died by the end of the experiment. A value of -100 means all cells are dead at the end of the experiment.
NCI-60 Human Tumor Cell Lines Screen was performed using the standard one-dose NCI protocol, which is described in more detail at https://dtp.cancer.gov/discovery_development/nci-60/default.htm.
Compounds with GIPRCNT values below 10 were considered active. Activity score was based on GIPRCNT using the following formula: […]
Score is 0 for GIPRCNT values of 100 or above, 50 for GIPRCNT values of 0, and 100 for GIPRCNT values of -100.

SMILES | growth
COC(=O)c1c2c(c(C)[n+]([O-])c1C)C(=O)C(NCc1ccc(F)c(Cl)c1)=CC2=O | -96.4% (active)
COc1cc(/C=N/Nc2ncc(-c3cc4cc5c(cc4o3)OCO5)s2)cc(OC)c1OC | 68.7% (inactive)
O=[N+]([O-])c1ccc(N2c3ccncc3Sc3ccncc32)cc1 | 109% (inactive)
N/C(=N\c1nc2ccccc2s1)NC(=O)Nc1cccc(Cl)c1 | 62.3% (inactive)
Cc1c2c(c(C)c3c1oc1cc(O)ccc13)C(=O)N(CCN1CCCCC1)C2=O | 94.1% (inactive)
COc1cccc(-c2nc3sccn3c2/C=C/C(=O)c2ccc(C(F)(F)F)cc2)c1 | 92.9% (inactive)
Cc1cc(NCc2cc(Nc3ccnc4cc(Cl)ccc34)ccc2F)nc(N2CCN(C)CC2)n1 | 18.7% (inactive)
N#Cc1c(N)nn(C(=O)c2ccc(NC(=O)c3ccccn3)cc2)c1-c1ccc(Cl)cc1 | -2.76% (active)
C[C@H](NC(=O)[C@@H]1CSSC[C@@H](NC(=O)c2nc3ccccc3cc2O)C(=O)NCC(=O)N1C)c1ccccc1 | 94.3% (inactive)
COc1cc(/C=C/C(=O)c2ccc(Nc3nc(Nc4ccc(F)cc4)nc(Nc4ccc(Cl)cc4)n3)cc2)cc(OC)c1OC | 31.8% (inactive)
COc1ccc2c(c1)O/C(=C/c1ccc(OCC(=O)c3ccccc3)cc1)C2=O | 113% (inactive)
COc1ccc(C2=Nc3c(N)ncnc3NC(c3ccc4c(c3)OCO4)C2)cc1 (stereo not given) | 95% (inactive)
Cc1nc2ccccc2c(/C=C/c2ccc(Cl)cc2)c1C(=O)/C=C/c1ccc(F)cc1 | 25.8% (inactive)
Cc1ccc2nc3ccccc3c(NCc3ccccc3)c2c1 | 32.8% (inactive)
Cc1ccc(-n2c(-c3ccccc3)c(-c3ccccc3)c3c(SCC(=O)n4[nH]c(N)cc4=O)ncnc32)cc1 | 96% (inactive)
Cc1nn(-c2ccccc2)c(Cl)c1/C=C(/NC(=O)c1ccccc1)c1nc2ccccc2[nH]1 | 106% (inactive)
COc1ccc2c(c1)C(=O)/C(=C/c1cccc(OCC(=O)Nc3nc(C)c(C)s3)c1)O2 | -66.7% (active)
COc1ccc(NC(=O)CSc2nnc(-c3cc(-c4ccc(S(N)(=O)=O)cc4)nc4ccccc34)n2-c2ccccc2)cc1 | 88.6% (inactive)
O=C(CC(SCc1ccccc1)c1ccccc1)c1ccccc1 (stereo not given) | 90% (inactive)
COc1cccc(C(=O)NCCNc2cc(-c3cn(-c4ccccc4)nc3-c3cccc(OC)c3)ccn2)c1 | 49.6% (inactive)

SMILES | growth
Cc1ccc(Cl)c(NS(=O)(=O)c2ccc(-c3cnc(C4CC4)o3)cc2)c1 | 48.3% (inactive)
c1cc2ccc3cc2cc1CNCCOCCNCc1ccc2ccc(cc2c1)CNCCOCCNC3 | -40.4% (active)
COc1cccc(-c2nn(-c3ccccc3)cc2-c2ccnc(NCCCNC(=O)c3cccc(C(F)(F)F)c3)c2)c1 | 31.3% (inactive)
CC/C=C/C/C=C/C/C=C/C/C=C/C/C=C/C/C=C/CCC(=O)Nc1ccn([C@@H]2O[C@H](CO)[C@@H](O)C2(F)F)c(=O)n1 | 73.8% (inactive)
COc1ccc(C2CC(c3cccc(OC)c3)=NN2C(=O)c2cc(OC)c(OC)c(OC)c2)cc1 (stereo not given) | 56.6% (inactive)
COc1cc(CCC[P+](c2ccccc2)(c2ccccc2)c2ccccc2)cc2c1OCO2 | 12.4% (inactive)
CC1(C)CC[C@]2(C(=O)N3CCOCC3)CC[C@]3(C)C(=CC[C@@H]4[C@@]5(C)CC[C@H](OC(=O)c6cccnc6)C(C)(C)[C@@H]5CC[C@]43C)[C@@H]2C1 | 60.7% (inactive)
N=C1CCC(=N)c2c1c(O)c1ccccc1c2O | 95.2% (inactive)
COc1ccc2[nH]c(O)c(C(=Nc3ccc(N(C)C(=O)CN4CCN(C)CC4)cc3)c3ccccc3)c2c1 | 47.1% (inactive)
Cc1ccc(N(C(=O)CCc2c[nH]c3ccccc23)[C@H](C(=O)Nc2ccc(Cl)cc2)c2cccc([N+](=O)[O-])c2)cc1 | 99.1% (inactive)
CCOC(=O)c1c2ncccc2n2c(=O)n(-c3ccccc3C)nnc12 | 90.2% (inactive)
N#Cc1c(-c2cccc(Cl)c2)cc(-c2cccc(Cl)c2)[nH]c1=O | 68.4% (inactive)
N#Cc1c(N2CCNCC2)nc2sc3cc(Cl)c(Cl)cc3n2c1=N | 85.5% (inactive)
Cc1cccc(Cc2cnc(NC(=O)c3ccc4nnsc4c3)s2)c1 | 98.3% (inactive)
CCN(CC)CCCNc1ccc(Nc2ccc(OC)cc2)cc1 | 84.6% (inactive)
COc1ccc(N=C(c2ccccc2)C2C(=O)c3ccccc3C2=O)cc1 | 77.3% (inactive)
CNC(=O)c1cc(Oc2ccc3nc(Nc4ccc(Cl)c(C(F)(F)F)c4)ccc3c2)ccn1 | 56.3% (inactive)
O=C(Nc1cccc(C(F)(F)F)c1)Nc1cccc(C(F)(F)F)c1 | 23.9% (inactive)
COc1cc(C(=O)/C=C/c2c(C(F)(F)F)nc3sccn23)cc(OC)c1OC | 17.8% (inactive)
Cc1ccc2c(c1)Sc1c(ccc3ccccc13)N2 | 73.5% (inactive)
